Test results published in PubChem BioAssay (NCATS).
Inconclusive results are not listed. The source made the active and inactive calls. The call rests on the fitted dose curve; in most records, active means well fitted inhibition curve with a large enough effect; inconclusive means small, poorly fitted or top-dose-only effect; inactive means no such curve, though single readings can be large or run the other way.

Target: Rap guanine nucleotide exchange factor 4 (Homo sapiens) (UniProt Q8WZA2)
Experiment: Confirmatory qHTS for antagonist of cAMP-regulated guanine nucleotide exchange factor 4 (EPAC2) (AID 1645885); further: nearly all actives have a fitted effect of over 25% in size
Details: EPAC2 Rap1B-BODIPY-GDP exchange fluorescence, biochemical; series mostly up to 12.7 µM
Potency means the concentration at half of the fitted maximal effect.

Sequence of Rap guanine nucleotide exchange factor 4 (Homo sapiens) (Q8WZA2 whole entry, looked up): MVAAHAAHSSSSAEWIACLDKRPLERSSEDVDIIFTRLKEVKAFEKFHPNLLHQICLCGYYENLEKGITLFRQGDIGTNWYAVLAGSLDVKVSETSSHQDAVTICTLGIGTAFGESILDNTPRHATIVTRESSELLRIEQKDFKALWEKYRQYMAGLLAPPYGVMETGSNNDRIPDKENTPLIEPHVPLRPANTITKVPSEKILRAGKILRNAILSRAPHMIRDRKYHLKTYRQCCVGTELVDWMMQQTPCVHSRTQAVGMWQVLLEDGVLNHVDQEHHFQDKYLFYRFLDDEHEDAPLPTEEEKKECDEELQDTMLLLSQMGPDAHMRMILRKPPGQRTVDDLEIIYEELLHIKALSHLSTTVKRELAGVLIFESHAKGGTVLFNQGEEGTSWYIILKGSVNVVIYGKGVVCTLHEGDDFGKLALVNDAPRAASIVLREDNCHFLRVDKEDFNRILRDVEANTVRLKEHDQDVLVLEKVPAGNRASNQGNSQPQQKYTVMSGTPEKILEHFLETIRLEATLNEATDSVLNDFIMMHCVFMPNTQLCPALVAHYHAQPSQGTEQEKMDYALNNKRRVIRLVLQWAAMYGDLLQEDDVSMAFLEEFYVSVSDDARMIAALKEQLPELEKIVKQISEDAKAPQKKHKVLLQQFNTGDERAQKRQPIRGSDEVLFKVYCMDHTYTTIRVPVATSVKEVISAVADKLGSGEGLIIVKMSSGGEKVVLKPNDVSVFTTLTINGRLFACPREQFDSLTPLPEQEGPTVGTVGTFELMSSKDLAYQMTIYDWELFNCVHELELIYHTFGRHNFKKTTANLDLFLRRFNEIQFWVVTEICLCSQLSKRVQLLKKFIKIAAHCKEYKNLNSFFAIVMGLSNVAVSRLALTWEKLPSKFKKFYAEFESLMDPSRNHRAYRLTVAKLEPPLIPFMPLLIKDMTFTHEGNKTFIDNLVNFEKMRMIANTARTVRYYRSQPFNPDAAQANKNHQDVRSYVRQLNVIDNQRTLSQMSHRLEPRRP

Potency, active:
CCN1C/C(=C/c2ccc(N3CCOCC3)cc2)C(=O)/C(=C/c2ccc(N3CCOCC3)cc2)C1 67.5 µM
CCN(CC)c1nc(SCC(=O)O)nc(N(CC)CC)n1 12 µM
N#Cc1c(-c2ccccc2)nc(SCc2cccc(Cl)c2)[nH]c1=O 37.9 µM
Cc1ccc(-c2nc3ccc(Br)cn3c2Cc2ccccc2C(F)(F)F)cc1 47.8 µM
COc1cc(/C=C2\SC(=O)N(CC(=O)Nc3cccc(C)c3)C2=O)cc([N+](=O)[O-])c1O 47.8 µM
CCOC(=O)c1cc2n(c1N)-c1ccccc1C2=O 23.9 µM
O=c1cc(-c2ccccc2)nc2c(-c3ccccc3)c(C(F)(F)F)[nH]n12 16.9 µM

Potency, inactive:
CCN1/C(=C/c2ccc3cc(C)ccc3[n+]2CC)Sc2ccccc21
COc1ccc(N2CCN(C(=O)CSc3ncn[nH]3)CC2)cc1
CN(C)C(=S)Oc1ccccc1-c1ccccc1OC(=S)N(C)C
Clc1ccc(-c2cc3ccccc3nc2N2CCOCC2)cc1
Cc1ccsc1C(=O)OCC(=O)NCCNC(=O)COC(=O)c1sccc1C
O=C(/C=C/c1ccc([N+](=O)[O-])cc1)Nc1cccc(C(=O)Nc2ccccc2C(=O)O)c1
CCCCn1c(N)c(N(CC(C)C)C(=O)C2CCN(C(=O)c3ccc(Cl)cc3)CC2)c(=O)[nH]c1=O
CCC(=O)Nc1ccc(C(=O)NNC(=O)c2ccc([N+](=O)[O-])cc2)cc1
O=C(c1ccc(Br)cc1)N(Cc1cccs1)c1ccc(F)cc1
COc1ccccc1OCC(=O)Nc1cccc(S(=O)(=O)NC2=NCCCCC2)c1
CCN1C(=O)/C(=C/C=C2/SCCN2C)SC1=S
Cc1nc(N)sc1C(=O)N1N=N1
CCCCN1C(=O)/C(=C/C=C2\Oc3ccccc3N2CC)SC1=S
C=CCOc1ccc(C(c2c(C(=O)O)[nH]c3ccccc23)c2c(C(=O)O)[nH]c3ccccc23)cc1
CCOc1ccc(-n2c(SCC(=O)Nc3ccccc3OC)nc3c(oc4ccccc43)c2=O)cc1
CN(C)CCCN(C(=O)COc1ccc(Cl)cc1)c1nc2cc3c(cc2s1)OCCO3
O=C1c2cccc3cccc(c23)N1Cc1ccc(F)cc1
CC(Sc1ccccc1)C(=O)NNC(=O)c1csc(N2CCOCC2)n1 (centres undefined)
Cc1nn(CCc2nn[nH]n2)c2nc(-c3ccc(C4CCCCC4)cc3)cc(C(F)(F)F)c12
CCOC(=O)c1ccc(N2C(=O)c3[nH]nc(-c4ccc(OCC)cc4)c3C2c2cccs2)cc1 (centres undefined)
COc1ccc(CNC(=O)c2cc(=O)c3cc(C)ccc3o2)cc1
O=C(COc1ccccc1Cl)Nc1cccc(S(=O)(=O)NC2=NCCCCC2)c1
Cc1ccc2nc(-c3ccc(NC(=O)c4ccco4)cc3)[nH]c2c1
COc1ccc(NC(=O)Cn2cnc3sc(C)c(S(=O)(=O)N4CCOCC4)c3c2=O)c(OC)c1
COc1ccc(NC(=O)CS(=O)(=O)Cc2ccccc2)c([N+](=O)[O-])c1
COC(=O)C1(Cc2ccccc2)NC(c2ccc(F)cc2)C2C(=O)N(C)C(=O)C21 (centres undefined)
NC(=O)c1sc(=S)n2c1[nH]c(=O)c1sccc12
CC(=O)NC(CCS(C)(=O)=O)C(=O)Nc1cc(C)on1 (centres undefined)
NS(=O)(=O)c1ccc(-c2cccc(/C=C3\SC(=O)NC3=O)c2)cc1
CCCOc1c(OC)cccc1C1CC(=O)Nc2cc(OC)c(OC)c(OC)c21 (centres undefined)
CCCc1cc2c(cc1N(C)S(=O)(=O)c1ccccc1)OCO2

outcome, inactive:
Cc1ccc2[nH]cc(C(c3ccccc3)c3cccs3)c2c1 (centres undefined) inactive [at 12.7 µM]
